Results from PubChem BioAssay (NCATS).
Results filed as inconclusive are left out. Activity calls are given as the source filed them. Unless noted, the call rests on the fitted dose curve; in most records, active means well fitted activation curve with a large enough effect in the main read-out, with a control signal flat (not every such curve was filed as active); inconclusive means small, poorly fitted or top-dose-only effect, or effect the other way, or a change in a side signal; inactive means flat fitted curve, though single readings scatter.

Each compound was assayed against Mitogen-activated protein kinase 10 (Mus musculus) (UniProt Q61831) (assay: JNK3 AlphaScreen Assay (AID 530; active means well fitted curve in either direction with a large enough effect, not every such curve was filed as active;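 further: kinase came from lysate of stimulated human HepG2 cells; signal reports phosphorylation of biotinylated GST-cJun 1-79 at Ser73 with 10 µM ATP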)). Settings: JNK3 lysate, c-Jun phosphorylation; series mostly up to 57.1 µM.
Procedure, shortened: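 Room-temperature AlphaScreen kinase assay; pre-activated HepG2 lysate as JNK3 source, biotin-GST-cJun(1-79) substrate, 10 uM ATP, compound 15 min preincubation.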

outcome, inactive:
COC(=O)[C@@]1(Cc2ccc(OC)cc2)[C@H]2c3cc(C(=O)N4CCCC4)n(CCc4c[nH]c5ccccc45)c3C[C@H]2CN1C(=O)c1ccccc1
COC(=O)[C@@]1(Cc2ccc(F)cc2)[C@H]2c3cc(C(=O)N(C)C)n(CCc4ccccn4)c3C[C@H]2CN1C(=O)c1ccccc1
COC(=O)[C@@H]1C[C@H]1[C@@H](N)c1ccccc1
COC(=O)[C@@]1(Cc2ccccc2)[C@H]2c3cc(C(=O)N(C)C)n(CCSCCO)c3C[C@H]2CN1C(=O)c1ccccc1
C[C@@H](C(=O)N[C@@H](CO)Cc1ccccc1)[C@H]1C[C@]1(C)[C@H](NC(=O)OCc1ccccc1)c1ccccc1
C/C(=C\C1CCCCC1)C(NC(=O)c1cccnc1)c1ccc(-c2ccccc2)cc1 (configuration not stated)
COC(=O)[C@@]1(Cc2ccc(OC)cc2)[C@H]2c3cc(C(=O)N(C)C)n(Cc4ccc(C(F)(F)F)nc4)c3C[C@H]2CN1C(=O)c1ccccc1
COC(=O)[C@@]1(Cc2ccc(F)cc2)[C@H]2c3cc(C(=O)N4CCCC4)n(CCc4ccccn4)c3C[C@H]2CN1C(=O)c1ccccc1
C[C@@H](C(=O)NCc1ccccc1)[C@H]1C[C@]1(C)[C@H](NC(=O)OCc1ccccc1)c1ccccc1
COC(=O)[C@@]1(Cc2ccc(F)cc2)[C@H]2c3cc(C(=O)N(C)C)n(Cc4ccc(S(C)(=O)=O)cc4)c3C[C@H]2CN1C(=O)c1ccccc1
COC(=O)[C@@]1(Cc2ccc(OC)cc2)[C@H]2c3cc(C(=O)N(C)C)n(Cc4cc(F)c(F)c(F)c4)c3C[C@H]2CN1C(=O)c1ccccc1
COC(=O)[C@@]1(Cc2ccc(F)cc2)[C@H]2c3cc(C(=O)N4CCCC4)n(CC4CC4)c3C[C@H]2CN1C(=O)c1ccccc1

Each compound was assayed against 3',5'-cyclic-AMP phosphodiesterase 4B (Homo sapiens) (UniProt Q07343) (assay: qHTS Assay for Inhibitors of PDE-IV (AID 607)). Settings: HEK293 ACTOne CNG channel cells, membrane potential fluorescence; series mostly up to 22.9 µM.
Procedure, shortened: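 Live HEK293 cells with a modified cyclic nucleotide-gated (CNG) channel report intracellular cAMP via membrane-potential dye fluorescence (ex 535/em 590 nm). Endogenous PDE-IV was targeted. Compounds were tested at up to 22.9 uM final; RO 20-1724 100 uM served as control.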

Chain of 3',5'-cyclic-AMP phosphodiesterase 4B (Homo sapiens) (Q07343 whole entry, looked up): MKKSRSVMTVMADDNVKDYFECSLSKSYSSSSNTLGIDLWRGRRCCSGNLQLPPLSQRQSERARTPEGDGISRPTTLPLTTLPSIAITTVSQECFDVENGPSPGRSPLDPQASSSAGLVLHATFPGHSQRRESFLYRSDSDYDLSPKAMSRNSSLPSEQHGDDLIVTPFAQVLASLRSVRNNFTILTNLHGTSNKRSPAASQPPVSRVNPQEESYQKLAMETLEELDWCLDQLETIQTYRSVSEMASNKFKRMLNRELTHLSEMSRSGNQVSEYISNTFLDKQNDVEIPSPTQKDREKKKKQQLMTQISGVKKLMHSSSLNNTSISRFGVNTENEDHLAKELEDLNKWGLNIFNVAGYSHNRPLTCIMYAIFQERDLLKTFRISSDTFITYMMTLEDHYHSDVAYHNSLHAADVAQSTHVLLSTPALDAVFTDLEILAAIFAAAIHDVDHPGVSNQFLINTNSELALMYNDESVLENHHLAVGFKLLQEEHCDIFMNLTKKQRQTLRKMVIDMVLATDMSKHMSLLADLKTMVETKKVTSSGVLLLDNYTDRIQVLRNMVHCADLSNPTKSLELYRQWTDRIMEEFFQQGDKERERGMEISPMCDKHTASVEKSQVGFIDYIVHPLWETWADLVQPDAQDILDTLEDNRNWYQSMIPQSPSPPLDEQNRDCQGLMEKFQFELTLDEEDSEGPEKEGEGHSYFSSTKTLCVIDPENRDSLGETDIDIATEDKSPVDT

outcome, inactive:
COC(=O)[C@@]1(Cc2ccc(OC)cc2)[C@H]2c3cc(C(=O)N(C)C)n(Cc4cc(C)n(C)n4)c3C[C@H]2CN1C(=O)c1ccccc1
CCC/C=C(\CCC)C(NC(=O)OCC(C)C)c1ccccc1 (configuration not stated)
C[C@@H](C(=O)Nc1ccc2ccccc2c1)[C@H]1C[C@]1(C)[C@H](NC(=O)c1ccccc1)c1ccccc1
C[C@@H](C(=O)Nc1ccc2ccccc2c1)[C@H]1C[C@]1(C)[C@H](NS(=O)(=O)c1ccccc1)c1ccccc1
O=C(NCc1cccc2ccccc12)[C@H]1C[C@@H]1[C@H](NP(=O)(c1ccccc1)c1ccccc1)c1ccccc1
Cc1cc(C(=O)N[C@H](c2ccccc2)[C@@]2(C)C[C@@H]2[C@@H](C)C(=O)Nc2ccc3ccccc3c2)no1
COC(=O)[C@@]1(Cc2ccc(F)cc2)[C@H]2c3cc(C(=O)N(C)C)n(CCc4ccc(O)c(O)c4)c3C[C@H]2CN1C(=O)c1ccccc1
COC(=O)C1(CC(C)C)C=C2C(=C(C)C(=O)C2C)CN1 (configuration not stated)
COC(=O)[C@@]1(Cc2ccccc2)[C@H]2c3cc(C(=O)N(C)C)n(Cc4ccccn4)c3C[C@H]2CN1C(=O)c1ccccc1
COC(=O)[C@@]1(Cc2ccc(F)cc2)[C@H]2c3cc(C(=O)N(C)C)n(CCSCCO)c3C[C@H]2CN1C(=O)c1ccccc1
COc1ccc(CNC(=O)[C@H](C)[C@H]2C[C@]2(C)[C@H](NC(=O)OCc2ccccc2)c2ccccc2)cc1OC
Cc1ccc(CNC(=O)[C@@H]2C[C@H]2[C@@H](NP(=O)(c2ccccc2)c2ccccc2)c2ccccc2)o1
O=C(NCc1ccccn1)[C@H]1C[C@@H]1[C@H](NP(=O)(c1ccccc1)c1ccccc1)c1ccccc1
COC(=O)[C@@]1(Cc2ccc(OC)cc2)[C@H]2c3cc(C(=O)N4CCCC4)n(Cc4cc(C)n(C)n4)c3C[C@H]2CN1C(=O)c1ccccc1
COC(=O)[C@@]1(Cc2ccccc2)[C@H]2c3cc(C(=O)N4CCCC4)n(CCSCCO)c3C[C@H]2CN1C(=O)c1ccccc1
C[C@@H](C(=O)Nc1ccc2ccccc2c1)[C@@H]1C[C@@]1(C)[C@@H](NC(=O)c1cccnc1)c1ccccc1
COC(=O)[C@@]1(Cc2ccc(F)cc2)[C@H]2c3cc(C(=O)N4CCCC4)n(CCc4c[nH]c5cc(F)ccc45)c3C[C@H]2CN1C(=O)c1ccccc1
COC(=O)[C@@]1(Cc2ccc(OC)cc2)[C@H]2c3cc(C(=O)N(C)C)n(Cc4ccc(Cl)c(C(F)(F)F)c4)c3C[C@H]2CN1C(=O)c1ccccc1
COC(=O)[C@@]1(Cc2ccc(F)cc2)[C@H]2c3cc(C(=O)N(C)C)n(Cc4ccccn4)c3C[C@H]2CN1C(=O)c1ccccc1
COC(=O)[C@@]1(Cc2ccc(OC)cc2)[C@H]2c3cc(C(=O)N(C)C)n(CCc4c[nH]c5ccc(O)cc45)c3C[C@H]2CN1C(=O)c1ccccc1
COC(=O)[C@@]1(Cc2ccc(OC)cc2)[C@H]2c3cc(C(=O)N(C)C)n(CCc4ccc(O)c(OC)c4)c3C[C@H]2CN1C(=O)c1ccccc1
COC(=O)[C@@]1(Cc2ccc(OC)cc2)[C@H]2c3cc(C(=O)N(C)C)n(CCc4ccc(OC)c(Br)c4)c3C[C@H]2CN1C(=O)c1ccccc1
CS(=O)(=O)c1ccc(CNC(=O)[C@@H]2C[C@H]2[C@@H](NP(=O)(c2ccccc2)c2ccccc2)c2ccccc2)cc1
C[C@@H](C(=O)NCC1CC1)[C@@H]1C[C@@]1(C)[C@@H](NC(=O)OCc1ccccc1)c1ccccc1
COC(=O)[C@@]1(Cc2ccc(OC)cc2)[C@H]2c3cc(C(=O)N4CCCC4)n(Cc4cc(F)c(F)c(F)c4)c3C[C@H]2CN1C(=O)c1ccccc1
Cc1cc(CNC(=O)[C@H](C)[C@@H]2C[C@@]2(C)[C@@H](NC(=O)OCc2ccccc2)c2ccccc2)nn1C
COC(=O)Cn1c(C(=O)N(C)C)cc2c1C[C@H]1CN(C(=O)c3ccccc3)[C@@](Cc3ccc(F)cc3)(C(=O)OC)[C@@H]21
COC(=O)[C@@]1(Cc2ccc(OC)cc2)[C@H]2c3cc(C(=O)N4CCCC4)n(Cc4ccc(O)c(OC)c4)c3C[C@H]2CN1C(=O)c1ccccc1
COC(=O)[C@@]1(Cc2ccc(OC)cc2)[C@H]2c3cc(C(=O)N4CCCC4)n(CCc4c[nH]c5ccccc45)c3C[C@H]2CN1C(=O)c1ccccc1
COC(=O)[C@@]1(Cc2ccc(F)cc2)[C@H]2c3cc(C(=O)N(C)C)n(CCc4ccccn4)c3C[C@H]2CN1C(=O)c1ccccc1
COC(=O)[C@@H]1C[C@H]1[C@@H](N)c1ccccc1
COC(=O)[C@@]1(Cc2ccccc2)[C@H]2c3cc(C(=O)N(C)C)n(CCSCCO)c3C[C@H]2CN1C(=O)c1ccccc1
C[C@@H](C(=O)N[C@@H](CO)Cc1ccccc1)[C@H]1C[C@]1(C)[C@H](NC(=O)OCc1ccccc1)c1ccccc1
C/C(=C\C1CCCCC1)C(NC(=O)c1cccnc1)c1ccc(-c2ccccc2)cc1 (configuration not stated)
COC(=O)[C@@]1(Cc2ccc(OC)cc2)[C@H]2c3cc(C(=O)N(C)C)n(Cc4ccc(C(F)(F)F)nc4)c3C[C@H]2CN1C(=O)c1ccccc1
COC(=O)[C@@]1(Cc2ccc(F)cc2)[C@H]2c3cc(C(=O)N4CCCC4)n(CCc4ccccn4)c3C[C@H]2CN1C(=O)c1ccccc1
C[C@@H](C(=O)NCc1ccccc1)[C@H]1C[C@]1(C)[C@H](NC(=O)OCc1ccccc1)c1ccccc1
COC(=O)[C@@]1(Cc2ccc(F)cc2)[C@H]2c3cc(C(=O)N(C)C)n(Cc4ccc(S(C)(=O)=O)cc4)c3C[C@H]2CN1C(=O)c1ccccc1
COC(=O)[C@@]1(Cc2ccc(OC)cc2)[C@H]2c3cc(C(=O)N(C)C)n(Cc4cc(F)c(F)c(F)c4)c3C[C@H]2CN1C(=O)c1ccccc1
COC(=O)[C@@]1(Cc2ccc(F)cc2)[C@H]2c3cc(C(=O)N4CCCC4)n(CC4CC4)c3C[C@H]2CN1C(=O)c1ccccc1
